Inhibition data for three molecules are collected here from PubChem BioAssay AID2358 (The Scripps Research Institute Molecular Screening Center, 2010).

Screen size: about 1,900 compounds; about 1,000 (53%) were called active. The set was probably picked from earlier hits. Only a sample is shown. A number with no mark means an inactive call.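 Rule for the calls: active = mean PP1 inhibition above a set limit taken from the earlier primary screen (cut at about 15% in these data); inactive = the rest.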

Sequence of Serine/threonine-protein phosphatase PP1-alpha catalytic subunit (Homo sapiens) (P62136 whole entry, looked up): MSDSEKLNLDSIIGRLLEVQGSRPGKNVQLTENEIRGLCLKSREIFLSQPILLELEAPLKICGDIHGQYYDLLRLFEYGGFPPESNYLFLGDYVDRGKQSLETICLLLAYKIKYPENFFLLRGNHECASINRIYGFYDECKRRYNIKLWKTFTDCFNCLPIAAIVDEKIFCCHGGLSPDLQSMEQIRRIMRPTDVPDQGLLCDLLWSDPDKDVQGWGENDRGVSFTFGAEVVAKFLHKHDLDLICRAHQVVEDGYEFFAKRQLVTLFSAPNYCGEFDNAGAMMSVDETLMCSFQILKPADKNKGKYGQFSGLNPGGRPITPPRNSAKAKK

This assay addresses Serine/threonine-protein phosphatase PP1-alpha catalytic subunit (Homo sapiens) (UniProt P62136). Kind of assay: inhibition of human PP1-alpha enzyme activity – biochemical, fluorescence, OMFP substrate, triplicate, confirmation (AID 2358). The settings on record: purified PP1alpha, at 6.7 µM, active compounds read high.
For the molecule `O=c1[nH]c(CN2CC=C(c3ccccc3)CC2)nc2scc(-c3cccs3)c12`, the inhibition is 19.9% (active). Next, `CCOP(=O)(OCC)C(O)c1ccc(OC)cc1OC` (stereo not drawn): -5.49%.

Consider `O=C(O)c1ccccc1NC(=O)C1C2CCC(O2)C1C(=O)O` (stereo not drawn), for which the inhibition was 13.2%.

Broadly, the inhibition is the change of the read-out against control, counted positive when it falls.
